From PubChem BioAssay
HT1080 IDH1KD tx – qHTS for induction of synthetic lethality in tumor cells producing 2HG: qHTS for the HT-1080-IDH1KD cell line. AID 686971, 2013. hit rate 2% among 360,000. Potency, µM (top dose mostly 46.1 µM), for inactives: at the top dose activity, negative = toxicity, hits mostly cytotoxic. HT-1080 IDH1 knockdown viability, ATP luminescence, 48 h;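 note: 0% = DMSO wells and -100% = cell-free medium wells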
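In this qHTS, HT-1080 cells depleted of IDH1 are exposed for 48 h at 37 °C to compound titrations. Toxicity is scored from CellTiter-Glo luminescence, with DMSO as full viability and medium alone as none.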
HT1080NT lethal – qHTS for induction of synthetic lethality in tumor cells producing 2HG: qHTS for the HT-1080-NT fibrosarcoma cell line. HT-1080-NT fibrosarcoma viability, CellTiter-Glo ATP luminescence, 48 h. Potency, µM (titrated, usually from 46.1 µM), without a hit: at the top dose activity, negative = less viability, usual class: cytotoxic. hit rate 1.6% among 360,000;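 note: NT is the 2HG producing partner of a matched IDH1 knockdown line; 0% = DMSO-treated cells and -100% = media-only wells without cells; nearly all actives have a fitted effect of over 55% in size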
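Read-out is CellTiter-Glo luminescence after 10 minutes at room temperature, following 48 hours' compound treatment of HT-1080-NT cells (750 cells/well, RPMI, 5% FBS, 37 degrees C).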
MCF10A rereplic – A quantitative high throughput screen for small molecules that induce DNA re-replication in MCF 10a normal breast cells. MCF 10A DNA re-replication, Hoechst nuclear intensity, 48 h. Potency, µM (titrated, usually from 46.1 µM), for inactives: at the highest dose activity, positive = re-replication, usual class: activators. hit rate 2.9% among 350,000; note: % of control where 0% means no effect; nearly all actives have a fitted effect of over 50% in size
KB-3-1 tox – qHTS assay for MDR1-selective chemotherapeutics: Primary screen using the parental adenocarcinoma cell KB-3-1; AID 1347075, 2019; KB-3-1 viability, CellTiter-Glo ATP luminescence, 72 h; hit rate 1.4% among 400,000; Potency, µM (top dose mostly 46.1 µM), actives largely listed as cytotoxic; note: % is set by controls: 0 for no effect and ±100 for the full control effect; nearly all actives have a fitted effect of over 60% in size
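Luminescent ATP read-out (CellTiter-Glo) measures survival of drug-naive KB-3-1 cells after 72 h compound exposure at 37 °C. Titration series was screened from lowest to highest concentration, with DMSO vehicle plates as background controls.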
KB-V1 MDR tox – qHTS assay for MDR1-selective chemotherapeutics: Primary screen using the drug-selected MDR subline cells KB-V1 | KB-V1 MDR cells viability, CellTiter-Glo, 72 h | Potency, µM (highest dose often 46.1 µM), actives largely listed as cytotoxic | hit rate 3.4% among 400,000; note: % is set by controls: 0 for no effect and ±100 for the full control effect; nearly all actives have a fitted effect of over 60% in size
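In this primary screen, KB-V1 cells overexpressing P-gp are incubated with library compounds (lowest to highest concentration) for 72 h at 37 degrees C before a luminescent ATP viability read.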
SW480 rereplic – A quantitative high throughput screen for small molecules that induce DNA re-replication in SW480 colon adenocarcinoma cells. Potency, µM (series often up to 46.1 µM), inactives show at the top dose re-replication activation, usual class: activators. AID 624297, 2012. SW480 DNA re-replication, Hoechst DNA content imaging, 48 h. hit rate 1.8% among 340,000; note: % of control where 0% means no effect; nearly all actives have a fitted effect of over 55% in size
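Compounds, transferred as 23 nL by pin tool, were incubated with cells for 48 hr; DNA content per nucleus was then quantified by Hoechst staining and fluorescence plate imaging.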
* hit, by the source's call; i = inactive; ? = inconclusive; nt = no result shown; [ ] = another dose, or the depositor's remark. Compounds with a hit are over-represented: about 7.9% of the library has one in this group of screens. Calls come from the whole dose curve; as a rule, active = well fitted curve in the direction sought with a large enough effect; inconclusive = small, poorly fitted or top-dose-only effect, or another doubt; inactive = no such curve, though single readings can be large; an effect the other way counts as inactive or inconclusive. Potency is the fitted concentration of half-maximal effect.

SMILES | HT1080 IDH1KD tx | HT1080NT lethal | MCF10A rereplic | KB-3-1 tox | KB-V1 MDR tox | SW480 rereplic
O=c1c2cc([N+](=O)[O-])cc([N+](=O)[O-])c2[nH]n1-c1ccccc1 | -27% | -25% | ? | ? | 0.82µM* | -2%
O=C1c2c(-c3ccc(Br)cc3)noc2CCN1Cc1cn(-c2ccc(Cl)cc2)nn1 | -26% | ? | nt | 21µM* | 18µM* | nt
CC(C)c1nc(N2CCN(C(=O)c3ccco3)CC2)c(C#N)c2c1COC(C)(C)C2 | ? | ? | ? | ? | 18µM* | 24%
Cc1ccc(Sc2ccc(N3CCC(C(=O)Nc4ccc(C)c(F)c4)CC3)nn2)cc1 | nt | nt | nt | i | i | nt
CCC(=O)N1CCc2cc(S(=O)(=O)NC(CC(C)C)C(=O)N3CCc4ccccc43)ccc21 (centres undefined) | 2% | -16% | 7% | i | 13µM* | ?
O=C(NCc1cccnc1)c1csc([C@@H]2C[C@H](O)[C@@H](CO)O2)n1 | 15% | 18% | nt | ? | i | nt
CCCCCC(=O)NNC(=O)c1c(O)c2ccccc2n(CC)c1=O | -14% | -8% | ? | ? | 23µM* | ?
COc1ccc(C(=O)C(OC(=O)c2ccccc2)c2ccccc2)cc1 (centres undefined) | 4% | 8% | 6% | i | 13µM* | 9%
CCN1CCN(C(=O)c2ccc3c(c2)N(Cc2cc(C)ccc2C)C(=O)c2ccccc2S3=O)CC1 (centres undefined) | nt | nt | nt | i | i | nt
Cc1cccc(OCCCN2CCCCCC2)c1 | 9%[9.24 µM] | 2% | -4% | i | i | 3%
CC(=O)c1c(C)oc2ccc(N(C(C)=O)S(=O)(=O)c3ccc(Cl)c([N+](=O)[O-])c3)cc12 | 6.5µM* | ? | 1.8µM* | ? | ? | ?
O=c1c2ccccc2nc(SCCN2CCCCC2)n1CCc1ccccc1 | 15µM* | ? | ? | i | i | ?
CC(=O)c1cnc2c(-c3ccccc3)cnn2c1C | 12% | 18% | 16% | ? | 21µM* | -2%
COc1ccc2c(=O)n3nc(Nc4cccc(N5CCN(C)CC5)c4)sc3nc2c1 | nt | nt | nt | i | i | nt
COc1ccc(-c2cc(C(=O)OC(C)C(=O)c3ccccc3)c3cccc(Cl)c3n2)cc1 (centres undefined) | nt | nt | nt | i | i | nt
CCOC(=O)N1CCC(n2c(SCC(=O)NCc3ccccc3)nc3ccccc3c2=O)CC1 | 0% | 5% | 0% | i | i | 4%
CCN1CCN(CCCNC(=O)CCc2nc(-c3ccc(OC)cc3)no2)CC1 | 7% | 3% | -12% | i | i | 7%
CC(=O)c1cccc(-c2ccnc3c2CC(C(=O)Nc2ccc4c(c2)OCO4)O3)c1 (centres undefined) | 2.3µM* | ? | nt | 6.5µM* | ? | nt
Nc1c(C(=O)NCc2ccco2)c2nc3ccccc3nc2n1CCc1ccccc1 | 0% | ? | 1.8µM* | i | ? | 7.3µM*
CCc1ccc2c(c1)C(=O)c1ccccc1C2=O | 3% | -1% | 15% | i | i | 0%
COc1ccc(CCNC(=O)CCn2c(=O)c3ccccc3n(CC(=O)Nc3ccc(C)cc3C)c2=O)cc1OC | nt | nt | nt | i | i | nt
CC(=O)/C(=N/Nc1ccccc1Cl)Sc1nnc(C(O)c2ccccc2)n1-c1ccccc1 (centres undefined) | 0% | -1% | 1% | i | 16µM* | 1%
COc1cc(C(=O)Nc2ccccc2N2CCOCC2)ccc1OCc1c(C)noc1C | 9% | 9% | 1% | i | 4.6µM* | -3%
COc1ccc(NC(=O)N2CCCc3ccccc32)cc1 | 8% | -2% | 4% | i | i | -1%
Fc1ccc(CNc2nc3c(-c4ccc(F)cc4)nnn3c3ccccc23)cc1 | nt | nt | nt | i | i | nt
SMILES | HT1080 IDH1KD tx | HT1080NT lethal | MCF10A rereplic | KB-3-1 tox | KB-V1 MDR tox | SW480 rereplic
COc1cc(Cn2c3ccc(NC(=O)CCc4ccccc4)cc3c(=O)n2C)ccc1F | ? | ? | nt | 9.2µM* | 5.8µM* | nt
C=C1C(=O)c2sccc2C(c2ccc(OC)c(OC)c2)C1COC(C)=O (centres undefined) | 2.3µM* | 2.6µM* | 18% | ? | ? | ?
CC(C)CNC(=S)Nc1ccc(Oc2ccccc2)cc1 | -17% | -6% | 8.2µM* | 21µM* | 16µM* | -7%
Nc1nc(=O)n(C2CCCCO2)cc1Br (centres undefined) | 10% | 9% | -9% | i | i | -6%
CC(C)(C)c1ccc(C(=O)N2CCC2(C)C(=O)NCc2cccs2)cc1 (centres undefined) | ? | ? | nt | i | i | nt
COc1ccc(C(=O)Nc2ccccc2[N+](=O)[O-])cc1S(=O)(=O)N1CCOCC1 | -8% | -1% | ? | nt | nt | 18µM*
CCCOc1ccc(-c2nc3c(c(=O)[nH]c(=O)n3Cc3ccccc3)n2CCO)cc1OCC | -1% | -21% | -4% | i | i | ?
Cc1cnc(C)c(Nc2nc(C(N)Cc3ccccc3)cs2)n1 (centres undefined) | ? | ? | nt | i | i | nt
CC(=O)c1c(C)nc2ccccn12 | 2% | 15% | 3% | i | i | -1%
COc1ccccc1-c1nc(C#N)c(N2CCc3ccccc3C2)o1 | -20% | 4% | 16µM* | ? | ? | 17%
CCNC(=S)N1CCN(S(=O)(=O)c2cccc(C(F)(F)F)c2)CC1 | -2% | -6% | 4% | i | 23µM* | -1%
CC(C)n1c(N2CCN(S(=O)(=O)c3cccc([N+](=O)[O-])c3)CC2)nc2ccccc21 | -26% | -24% | -4% | i | 18µM* | 4%
CCOC(=O)N1CCN(C(=O)COc2ccc3c(c2)C(=O)CC2(CCN(C(C)=O)CC2)O3)CC1 | 13% | 3% | -3% | i | i | -7%
Cc1ccc(-n2cnnn2)cc1S(N)(=O)=O | nt | nt | nt | i | ? | nt
CN(Cc1ccccc1)C(=O)c1ccc(Nc2nc(C(N)Cc3ccccc3)cs2)nc1 (centres undefined) | 21µM* | ? | nt | i | i | nt
Cn1c(=O)cc(SCC(=O)N2CCN(c3ccccc3F)CC2)c2cc(Cl)ccc21 | nt | nt | nt | i | i | nt
